Several values for one entry are separate records, joined by “and”; a condition that tells them apart may be missing. Equal values may be shown once. The campaign covered roughly 130,000 compounds. About 1,900 (1.5%) were called active. Not shown: some 5% with an inconclusive outcome. The call rests on the fitted dose curve; in most records, active means well fitted cell-killing curve with a large enough effect; inconclusive means small, poorly fitted or top-dose-only effect; inactive means no such curve, though single readings can be large or run the other way. Many of the other results were omitted from the sample, so actives are more common in it than they were.
Test: qHTS Screen for Compounds that Selectively Target Cancer Cells with p53 Mutations: Cytotoxicity of p53ts Cells at the Nonpermissive Temperature; further: nearly all actives have a fitted effect of over 55% in size
Settings: H1299-p53A138V viability at 39C, ATP luminescence, 24 h; series mostly up to 46.1 µM; activity change, negative = cell killing: at the top concentration
On the % scale 0 is the no-effect control and ±100 the full control effect; potency means the concentration at half of the fitted maximal effect.

Row | SMILES | activity change, negative = cell killing | Potency
1 | CC(C)c1ccc(-c2nn[nH]n2)cc1 | – | 12.6 µM (active)
2 | COc1ccccc1Nc1c2c(nc3ccc(NC(=O)/C=C/c4cc(OC)c(OC)c(OC)c4)cc13)CCCC2 | – | 15.8 µM (active)
3 | Cc1nn2c(=O)cc(COC(=O)c3ccccc3NC(=O)COc3ccccc3C)nc2s1 | -9.66% (inactive) | –
4 | Cc1oc(C)c2c(=O)cc(-c3ccc4c(c3)OCO4)cc(OC(=O)c3ccc(Cl)cc3)c12 | -0.429% (inactive) | –
5 | CCC(=O)NC(=Nc1nc2ccccc2s1)NC(=O)CC | – | 10 µM (active)
6 | CN(C)CCCn1c(-c2ccc(Cl)cc2)csc1=Nc1ccccc1 | -9.09% (inactive) | –
7 | CCc1ccc(-n2nc(C)c3c(C)cc(=O)n(CC(=O)Nc4ccc(F)cc4C)c32)cc1 | -8.83% (inactive) | –
8 | CSc1oc(-c2cccs2)nc1S(=O)(=O)c1ccc(Br)cc1 | 17.8% (inactive) | –
9 | Fc1ccc(C(Nc2ccc(Cl)c(C(F)(F)F)c2)c2nnc(-c3ccccc3)o2)cc1 (centres undefined) | 3.27% (inactive) | –
10 | CCOc1ccc(NC(=O)Nc2cc(C)on2)cc1 | -22.6% (inactive) | –
11 | Cc1ccc(C(=O)Nc2ccc3[nH]c(=O)c(=O)[nH]c3c2)cc1 | -13.9% (inactive) | –
12 | CC1CCCN(S(=O)(=O)c2ccc3[nH]c(=O)cc(C(=O)NCCc4ccc(Cl)cc4)c3c2)C1 (centres undefined) | -14.2% (inactive) | –
13 | COC(=O)c1sc(NC(=O)c2csc3c2CCCC3)nc1C | 12.2% (inactive) | –
14 | CN(C)c1ccc(-c2nc(NCCN3CCOCC3)c3ccccc3n2)cc1 | – | 12.6 µM (active)
15 | O=C(CCS(=O)(=O)c1ccccc1)N(Cc1cccnc1)c1nc2c(F)cccc2s1 | – | 31.6 µM (active)
16 | N#Cc1cccc(-c2ccc3ncnc(NCc4cccs4)c3c2)c1 | – | 12.6 µM (active)
17 | COc1ccc(OCC(=O)Nc2cccc(C(=O)OCc3cc(=O)n4nc(C)sc4n3)c2)cc1 | -9.88% (inactive) | –
18 | CCN(CCCCOC(=O)c1ccc(OC)c(OC)c1)C(C)Cc1ccc(OC)cc1 (centres undefined) | 1.21% (inactive) | –
19 | C=CCn1c(C)cc(C(=O)CN2C(=O)c3ccccc3C2=O)c1C | – | 12.6 µM (active)
20 | Cc1nnc(C)n1/N=C/c1ccc(C(C)C)cc1 | -10.4% (inactive) | –
21 | CCC1(C)CC(=O)c2c(ccc3oc(C(=O)Nc4ccc(C(C)=O)cc4)c(C)c23)O1 (centres undefined) | -27.1% (inactive) | –

Row | SMILES | activity change, negative = cell killing | Potency
22 | Cc1cccc(C(=O)NCCc2nc3ccccc3n2Cc2ccccc2Cl)c1 | -12.8% (inactive) | –
23 | Cc1ccc2cc3cc(C(=O)N4CCCCCC4)oc3nc2c1 | – | 15.8 µM (active)
24 | Cn1nc(-c2ccccc2)c(-c2ccccc2)c(C(=O)Nc2ccc(S(N)(=O)=O)cc2)c1=O | -13.6% (inactive) | –
25 | CCOC(=O)C1CCN(c2csc3ccc(C)cc3c2=O)CC1 | -18.6% (inactive) | –
26 | O=c1oc2cc(O)ccc2cc1-c1ccc(F)cc1 | 7.63% (inactive) | –
27 | COc1ccc(-n2ncc3c(N4CCc5ccccc54)ncnc32)cc1 | -10.2% (inactive) | –
28 | COc1ccc(C)cc1NC(=O)CCc1c(C)nn(-c2ccc(N3CCOCC3)nn2)c1C | -14.8% (inactive) | –
29 | COc1ccc(/C=C/NC(=O)Cc2ccc(OC)c(OC)c2)cc1 | -6.46% [at 9.22 µM] (inactive) and 8.2% [at 9.22 µM] (inactive) | –
30 | CCOc1cccc(NC(=O)CSc2ncc(-c3ccc(Cl)cc3)[nH]2)c1 | – | 20 µM (active)
31 | O=C(CN1CCN(Cc2ccc(Cl)cc2)C1=O)NCc1ccc(F)cc1 | 3.47% (inactive) | –
32 | CCc1ccc2oc(-c3ccc(N)cc3)nc2c1 | – | 10 µM (active)
33 | Cc1cn(C)c(CC(=O)NCc2ccc(Cl)cc2)c1C(=O)O | -8.42% (inactive) | –
34 | Cc1ccc2nc(CC(=O)c3ccc4ccccc4c3)c(=O)[nH]c2c1 | 2.32% [at 9.22 µM] (inactive) | –
35 | O=C(COc1ccccc1)NCCc1nc2ccccc2[nH]1 | 16.9% (inactive) | –
36 | COc1cccc(-c2n[nH]c3c2C(c2cccc(O)c2)N(C)C3=O)c1 (centres undefined) | 4.1% (inactive) | –
37 | Cc1ccc(Cl)cc1NC(=O)CSc1nc2ccccc2nc1Cc1ccccc1 | -27.2% (inactive) | –
38 | CCC1CCCCN1C(=O)Cn1c(=O)n(CCCCCC(=O)NCc2ccccc2)c(=O)c2sccc21 (centres undefined) | -0.145% (inactive) | –
39 | CCOC(=O)c1scc(-c2ccccc2)c1S(=O)(=O)Nc1ccccc1F | -11.6% (inactive) | –
40 | Cc1oc2ccc(O)c(CN3CCCCC3)c2c1C(=O)Nc1cccc(C(F)(F)F)c1 | – | 12.6 µM (active)
41 | COc1cccc(-n2cc(C(=O)NCc3cccc(Cl)c3)c3ccccc3c2=O)c1 | -14.9% (inactive) | –
42 | Cc1cc(C(=O)COC(=O)CCCN2C(=O)c3ccccc3C2=O)c(C)n1C | 3.08% (inactive) | –

Row | SMILES | activity change, negative = cell killing | Potency
43 | CCCc1[nH]nc2c1C(c1ccc(OC)c(Cn3nc(C)c(Br)c3C)c1)C(C#N)=C(N)O2 (centres undefined) | – | 7.94 µM (active)
44 | CCOC(=O)c1ccc(NC(=O)c2nc(SCc3ccc(F)cc3)ncc2Cl)cc1 | -9.35% (inactive) | –
45 | CCN(CC)S(=O)(=O)c1cccc(C(=O)Nc2ccccc2)c1 | -12% (inactive) | –
46 | O=C(NCC(c1cccnc1)N1CCc2ccccc21)c1cccc(C(F)(F)F)c1 (centres undefined) | -29.6% (inactive) | –
47 | O=C(CSc1nnc(-c2ccccc2F)o1)Nc1cccc(C(F)(F)F)c1 | 8.67% (inactive) | –
48 | CCc1ccc(NC(=O)CCS(=O)(=O)c2cc3c(cc2Cl)NC(=O)CO3)cc1 | -21.4% (inactive) | –
49 | O=C(COc1ccccc1F)Nc1ccc(C(=O)OCc2cc(=O)n3nc(C4CC4)sc3n2)cc1 | -13.1% (inactive) | –
50 | CCOc1ccc(-c2cc3nc(C4CCN(C(=O)OC(C)(C)C)CC4)c(C(=O)Nc4cccc(CC)c4)cn3n2)cc1 | -8.99% (inactive) | –
51 | O=C(CN1C(=O)C2C3CCC(C3)C2C1=O)Oc1ccc2ccccc2c1 (centres undefined) | 26.2% (inactive) | –
52 | Cc1ccc2nc(-c3ccc(O)cc3)c(Nc3ccc4c(c3)OCO4)n2c1 | 29.2% (inactive) | –
53 | COc1ccc(C2C(C(C)=O)=C(O)C(=O)N2Cc2cccnc2)cc1 (centres undefined) | 14.7% (inactive) | –
54 | COc1ccc(CNC(=O)CSc2n[nH]c(-c3ccc(F)cc3)n2)cc1 | -5.34% (inactive) | –
55 | Cn1c(=NC(=O)CSCC(=O)N2CCCCC2)sc2ccccc21 | -4.22% (inactive) | –
56 | Cc1ccc(F)cc1NC(=O)c1cccc(N(C)C)c1 | -15.6% (inactive) | –
57 | Cc1ccccc1CSCCNC(=O)C1CCN(S(=O)(=O)Cc2ccccc2)CC1 | -6.07% (inactive) | –
58 | COc1ccc(-c2noc(CSc3nnc(-c4ccccc4)n3-c3ccc(F)cc3)n2)c(OC)c1 | -12.5% (inactive) | –
59 | Cn1c(=NC(=O)CSCC(=O)N2CCOCC2)sc2ccccc21 | -8.08% (inactive) | –
60 | Cc1cc(C)c(NC(=O)CSc2nc3ccncc3[nH]2)c(C)c1 | -16.4% (inactive) | –
61 | c1ccc(-c2noc(-c3cccs3)n2)nc1 | – | 15.8 µM (active)
62 | Cc1ccc(N2CC(NC(=O)Cc3cccs3)CC2=O)cc1 (centres undefined) | 13.4% (inactive) | –
63 | CCCCCn1c(=O)[nH]c2cc(C(=O)Nc3ccc(F)cc3)ccc2c1=O | 4.84% (inactive) | –

Row | SMILES | activity change, negative = cell killing | Potency
64 | CCC(=O)Oc1cccc(C(=O)Nc2ccc(-c3nnc(-c4ccco4)o3)cc2)c1 | -4.05% (inactive) | –
65 | CC(=O)N1CCCc2cc(S(=O)(=O)N3CCC(C(=O)NCc4ccc(F)cc4)CC3)ccc21 | -25.5% (inactive) | –
66 | Cc1c(Cl)cccc1NC(=O)c1noc2c1CCCC2 | -20.5% (inactive) | –
67 | Cc1ccccc1NC(=O)c1ccccc1 | 2.54% (inactive) | –
68 | CCN(c1ncnc2c1cnn2-c1ccc(C)cc1)C1CCCCC1 | – | 20 µM (active)
69 | COc1ccc(S(=O)(=O)c2c(Nc3ccc(C)cc3)sc(C(=O)c3ccc(C)cc3)c2N)cc1 | -1.53% (inactive) | –
70 | O=C(Nc1cccnc1)c1ccc2c(c1)OCO2 | -11.1% (inactive) | –
71 | CC1(C)CC(=O)c2cc(OCC(=O)NCC3CCCO3)ccc2O1 (centres undefined) | -4.39% (inactive) | –
72 | Cc1ccc(O)c(NC(=O)c2cc(-c3ccc(F)cc3)no2)c1 | -18.6% (inactive) | –
73 | Cn1c(=O)c(C(=O)Nc2ncccn2)c(O)c2ccccc21 | – | 12.6 µM (active)
74 | COC(=O)Cc1nc2ccccc2[nH]1 | -9.69% (inactive) | –
75 | COc1ccc(CCN2C(=O)c3[nH]nc(-c4ccccc4O)c3C2c2ccc(C)cc2)cc1OC (centres undefined) | -18.7% (inactive) | –
76 | COc1ccc(CCN2C(=O)c3oc4cc(C)cc(C)c4c(=O)c3C2c2ccccc2F)cc1OC (centres undefined) | -6.84% (inactive) | –
77 | CCOc1ccccc1CNCc1c(C(=O)O)c(C)n(Cc2ccc(C)cc2)c1C | 5.24% (inactive) | –
78 | N#Cc1ccccc1-c1ccc2ncnc(NCc3cccnc3)c2c1 | -2.85% (inactive) | –
79 | CCOc1ccc(NC(=O)Cn2c(=O)n(CCCC(=O)NCc3ccc4c(c3)OCO4)c(=O)c3ccccc32)cc1 | 2.75% (inactive) | –
80 | Cc1cccc(CSc2nc3ccncc3n2CC(=O)N(C)C2CCCCC2)c1 | -7.28% (inactive) | –
81 | Cc1ccsc1C(=O)OCC(=O)c1cc(C)n(CC2CCCO2)c1C (centres undefined) | – | 7.94 µM (active)
82 | CCOc1ccc(C(=O)Nc2ccncc2)cc1 | -23% (inactive) | –
83 | CCOc1ccc(/C(O)=C2/C(=O)C(=O)N(Cc3cccnc3)C2c2ccc(N(C)C)cc2)c(C)c1 (centres undefined) | -14.2% (inactive) | –
84 | COc1ccc2cc(CNc3ccc(OC)c(OC)c3)c(=O)n(CC(=O)Nc3ccccc3F)c2c1 | 3.23% (inactive) | –
